From PubChem BioAssay (NCATS)
Records with an inconclusive call do not appear. The source made the active and inactive calls. Calls follow the shape of the dose curve; as a rule, active = well fitted cell-killing curve with a large enough effect; inconclusive = small, poorly fitted or top-dose-only effect, or effect the other way; inactive = no such curve, though single readings can be large or run the other way. Starred links: 1 amine or outer side, 2 acyl side, 3 side chain; linkers in the order of their positions; H or OH if unused. Positions of bridges follow the written chain, without caps; N, C: chain ends. Non-standard residues stand in square brackets, D forms with d. Residues, ends and D or L forms follow the SMILES beside them. Chains are numbered I, II in the order given. Actinocin(9to1) = Cc1c2oc3c(C)ccc(C(=O)[*:1])c3nc-2c(C(=O)[*:2])c(N)c1=O; NMeV = CN[CH](C(=O)O)C(C)C; Sar = CNCC(=O)O

Experiment: Quantitative High-Throughput drug screen in 47 multiple myeloma cell lines against the NCATS MIPE library collection: L363_DSMZ cell viability assay (AID 1918984); also: nearly all actives have a fitted effect of over 40% in size
Conditions: L363 myeloma viability, CellTiter-Glo ATP luminescence, 48 h; series mostly up to 45.8 µM
Method in brief: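 MIPE 4.0 approved/investigational drugs; 500 cells/well; 48 h 37 °C humidified 5% CO2; CTG luminescence readout; DMSO = 100%, media = 0% viability.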
Potency is read from the fitted curve at half-maximal effect.

| Compound | Potency |
| --- | --- |
| CCc1ccc(C(=O)Nc2cc(CN3CCN(C)CC3)cc(C(F)(F)F)c2)cc1C#Cc1cnc2ccnn2c1 | 6620 nM (active) |
| C=CC[C@@H]1C=C(C)C[C@H](C)C[C@H](OC)[C@H]2O[C@@](O)(C(=O)C(=O)N3CCCC[C@H]3C(=O)O[C@H](C(C)=C[C@@H]3CC[C@H](O)[C@H](OC)C3)[C@@H](C)[C@@H](O)CC1=O)[C@@H](C)C[C@@H]2OC | 1180 nM (active) |
| CO[C@@H]1[C@@H](O)[C@H](O)[C@@H](n2c3c(Cl)cccc3c3c4c(c5c6cccc(Cl)c6[nH]c5c32)C(=O)NC4=O)O[C@@H]1CO | 1050 nM (active) |
| Cc1cc(O)c2c(c1)C(=O)c1cccc(O)c1C2=O | inactive |
| C[C@H](NC(=O)C(C#N)=Cc1cccc(Br)n1)c1ccccc1 | 11800 nM (active) |
| Cn1cnc(=N)c2[nH]cnc21 | 132 nM (active) |
| CC(C)N1[N]C(=C2C=c3cc(O)ccc3=N2)c2c(N)ncnc21 | 59 nM (active) |
| COc1cccc2c1C(=O)c1c(O)c3c(c(O)c1C2=O)C[C@@](O)(C(=O)CO)C[C@@H]3O[C@H]1C[C@H](N)[C@@H](O)[C@H](C)O1 | 1870 nM (active) |
| COc1cc(C=CC(=O)CC(=O)C=Cc2ccc(O)c(OC)c2)ccc1O | 3030 nM (active) |
| CCC[C@H]1C[C@H](C(=O)N[C@@H]([C@@H]2O[C@@H](SC)[C@@H](O)[C@@H](O)[C@@H]2O)[C@H](C)Cl)N(C)C1 | inactive |
| C=CC(=O)Nc1ccc2ncnc(Nc3ccc(OCc4cccc(F)c4)c(Cl)c3)c2c1 | 29.6 nM (active) |
| OCc1ccccc1O[C@@H]1O[C@H](CO)[C@H](O)[C@H](O)[C@H]1O | inactive |
| Cn1cc(C2=C(c3c4n(c5ccccc35)CCC(CN)C4)C(=O)NC2=O)c2ccccc21 (centres undefined) | 7430 nM (active) |
| O=C(Nc1cccc(Nc2ncc(Br)c(NCCc3cnc[nH]3)n2)c1)N1CCCC1 | inactive |
| C=CCNc1c(O)cc2c(O)c1C[C@@H](C)C[C@H](OC)[C@@H](O)[C@@H](C)C=C(C)[C@H](OC(N)=O)[C@@H](OC)C=CC=C(C)C(=O)N2 | 33.2 nM (active) |
| C[C@@H]1CC[C@@]2(OC1)OC1CC3C4CC=C5CC(O)CCC5(C)C4CCC3(C)C1[C@@H]2C (some centres undefined) | inactive |
| CCS(=O)(=O)Nc1ccc2[nH]c(O)c(C(=Nc3ccc(CN4CCCCC4)cc3)c3ccccc3)c2c1 | 52.6 nM (active) |
| CCN(CC)CCNC(=O)c1c(C)[nH]c(C=C2C(=O)Nc3ccc(F)cc32)c1C | 540 nM (active) |
| O=C1NC(=O)[C@@H](c2cn3c4c(cccc24)CCC3)[C@H]1c1c[nH]c2ccccc12 | 118 nM (active) |
| COC1=C2C[C@@H](C)C[C@H](OC)[C@@H](O)[C@@H](C)C=C(C)[C@H](OC(N)=O)[C@@H](OC)C=CC=C(C)C(=O)NC(=CC1=O)C2=O | 7430 nM (active) |

| Compound | Potency |
| --- | --- |
| NC(=NCCCCCCN=C(N)N=C(N)Nc1ccc(Cl)cc1)N=C(N)Nc1ccc(Cl)cc1 | 8330 nM (active) |
| Nc1nc(N)c2nc(-c3cccc(O)c3)c(-c3cccc(O)c3)nc2n1 | 3720 nM (active) |
| CC(C)C[C@H](NC(=O)[C@@H](NC(=O)c1cccc(-c2ccccc2)n1)[C@@H](C)O)B(O)O | 26.4 nM (active) |
| O=C1CSC(=O)N1C(CCc1ccncc1)COc1ccc(-c2cccc([N+](=O)[O-])c2)cc1 (centres undefined) | inactive |
| C#C[C@]1(O)CC[C@@H]2[C@@H]3CCC4=CC(=O)CC[C@@H]4[C@H]3CC[C@@]21CC | 8.3 nM (active) |
| CC(=O)O[C@@]12CO[C@H]1C[C@H](O)[C@@]1(C)C(=O)[C@H](O)C3=C(C)[C@@H](OC(=O)C(O)[C@@H](NC(=O)OC(C)(C)C)c4ccccc4)C[C@@](O)([C@@H](OC(=O)c4ccccc4)[C@@H]21)C3(C)C (some centres undefined) | inactive |
| C[C@H](NCc1ccc(OCc2cccc(F)c2)cc1)C(N)=O | 1480 nM (active) |
| C[C@@]12C(=O)OC(=O)[C@@]1(C)C1CCC2O1 | 3720 nM (active) |
| Cc1c2oc3c(C)ccc(C(=O)NC4C(=O)NC(C(C)C)C(=O)N5CCCC5C(=O)N(C)CC(=O)N(C)C(C(C)C)C(=O)OC4C)c3nc-2c(C(=O)NC2C(=O)NC(C(C)C)C(=O)N3CCCC3C(=O)N(C)CC(=O)N(C)C(C(C)C)C(=O)OC2C)c(N)c1=O (centres undefined) (I: TVP[Sar][NMeV] / II: TVP[Sar][NMeV]; ester I:1-I:C, II:1-II:C; linker I:N-II:N via Actinocin(9to1); configuration not given here) | inactive |
| CC(C)c1cnn2c(NCc3ccccc3)cc(NCCCCCCN)nc12 | 14800 nM (active) |
| CC(C=CC(=O)NO)=C[C@@H](C)C(=O)c1ccc(N(C)C)cc1 | 132 nM (active) |
| CN1[C@H]2CC(OC(=O)[C@@H](CO)c3ccccc3)C[C@H]1[C@H]1O[C@H]12 (some centres undefined) | inactive |
| c1ccc(CNc2nc(NCc3ccccc3)c3ccccc3n2)cc1 | 5260 nM (active) |
| CN(C)c1ccc2cc(C(=O)N[C@@H](CCCN=C(N)CCl)C(=O)NCc3ccccc3)ccc2c1 | 6620 nM (active) |
| COc1cccc2c1C(=O)c1c(O)c3c(c(O)c1C2=O)C[C@@](O)(C(=O)CO)C[C@H]3O[C@H]1C[C@H](N)[C@H](O)[C@H](C)O1 | 743 nM (active) |
| CCC(C(=O)O)C1CCC(C)C(C(C)C(O)C(C)C(=O)C(CC)C2OC3(C=CC(O)[C@@]4(CC[C@](C)(C5CC[C@@](O)(CC)C(C)O5)O4)O3)C(C)CC2C)O1 (some centres undefined) | 833 nM (active) |
| CCC(C=C[C@@H]1OC(=O)C=C[C@H]1C)=C[C@H](C)CC=CC(C)=C[C@@H](C)C(=O)[C@@H](C)[C@H](O)[C@@H](C)CC(C)=CC(=O)O | 7.8 nM (active) |
| CC(C)C[C@H](NC(=O)CNC(=O)c1cc(Cl)ccc1Cl)B1OC(=O)CC(CC(=O)O)(C(=O)O)O1 (some centres undefined) | 83.3 nM (active) |
| COc1cc2c(cc1OC)[C@@H]1C(=O)c3ccc4c(c3O[C@@H]1CO2)C=CC(C)(C)O4 | 26.4 nM (active) |
